# Data published in PubChem BioAssay AID585 (National Center for Advancing Translational Sciences (NCATS), 2007).
# Screen size: about 71,000 compounds; about 1,300 (1.8%) were called active. The list comes from a sample in which actives are over-represented; it also holds similar structures and randomly drawn compounds. Unmarked numbers belong to inactive results. Calls follow the shape of the full dose curve.
# Biological target: Beta-lactamase (Escherichia coli (strain K12)) (UniProt P00811)
# Assay: Promiscuous and Specific Inhibitors of AmpC Beta-Lactamase (assay without detergent); as to activity change, negative = inhibition: % of control where 0% means no effect
# Details: AmpC nitrocefin hydrolysis, absorbance 480 nm, no detergent; series mostly up to 28.7 µM; activity change, negative = inhibition: at the top concentration
# How it was run: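 Enzyme, pH 7.0 phosphate. Compound titrations were pre-incubated with AmpC for 15 min at room temperature before nitrocefin (stock 800 uM) addition; product formation was recorded at 480 nm every 20 s for 4 min.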
# Potency is read from the fitted curve at half-maximal effect.
# Sequence of Beta-lactamase (Escherichia coli (strain K12)) (P00811 whole entry, looked up): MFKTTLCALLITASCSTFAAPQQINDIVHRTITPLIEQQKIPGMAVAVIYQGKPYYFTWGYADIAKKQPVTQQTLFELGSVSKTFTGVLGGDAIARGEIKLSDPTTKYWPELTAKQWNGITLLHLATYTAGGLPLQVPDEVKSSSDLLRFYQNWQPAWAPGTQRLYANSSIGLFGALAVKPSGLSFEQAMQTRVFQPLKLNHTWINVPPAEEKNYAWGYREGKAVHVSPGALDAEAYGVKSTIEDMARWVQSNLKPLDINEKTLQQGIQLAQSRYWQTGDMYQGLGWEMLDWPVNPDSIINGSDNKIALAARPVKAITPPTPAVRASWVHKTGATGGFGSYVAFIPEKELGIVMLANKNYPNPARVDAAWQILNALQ
Structure (SMILES),"activity change, negative = inhibition",Potency
COc1ccc2oc(C)c(NC(C)=O)c2c1,-8.6%,–
CC(C)(O)C#Cc1ccc(C(=O)N2CCC(C(N)=O)(N3CCCCC3)CC2)cc1,-9.6%,–
O=C(NCc1cccnc1)c1ccc(CS(=O)(=O)c2ccc(Br)cc2)o1,–,3.16 µM (active)
COc1ccc(Cl)cc1NC(=O)c1oc(C)nc1C,22.7%,–
COc1ccc(C2CC(c3ccc(C)cc3)Nc3ncnn32)cc1 (stereo unspecified),80.4%,–
Cc1cccc(CSc2nnc(Cn3c(=O)sc4ccccc43)n2C)c1,38.5%,–
c1ccc(-c2cn3cccnc3n2)cc1,-2.6%,–
Cc1cccc2c1N(CC(=O)OC(C)C)C(=O)C2=O,1.8%,–
Cc1oc2nc(SCC(=O)NCc3cccnc3)nc(N)c2c1C,-1.9%,–
Cc1ccccc1CSc1nnc(Cn2c(=O)sc3ccccc32)n1C,32.6%,–
CC1=C(C(=O)OCc2ccccc2)C(c2ccco2)n2ncnc2N1 (stereo unspecified),–,3.98 µM [single pt active] (active)
COc1ccc(C2CC(c3ccccc3)Nc3ncnn32)cc1 (stereo unspecified),–,3.98 µM [single pt active] (active)
C=CCSc1nnc(Cn2c(=O)sc3ccccc32)n1C,–,3.98 µM [single pt active] (active)
COc1ccc2oc(=O)c(C(=O)N3CCN(c4ccccc4F)CC3)cc2c1,43.1%,–
COCc1cc(C)nc(SCC(=O)Nc2cccc(C)c2)c1C#N,-7.6%,–
CCn1cc(C(=O)NCC2CCCO2)c(=O)c2cc(S(=O)(=O)N3CCCCC3)ccc21 (stereo unspecified),94.7%,–
CN1CCN(S(=O)(=O)c2ccc3[nH]cc(C(=O)O)c(=O)c3c2)CC1,-10%,–
Cc1nc(N2CCN(c3ncccn3)CC2)c2oc3ccccc3c2n1,56.3%,–
COc1ccc(Cc2nnc(NS(=O)(=O)Cc3ccccc3)s2)cc1,-14.8%,–
CCCN1CCN(CCCNC(=O)CN2C(=O)COc3ccccc32)CC1,–,inactive
COc1cccc(Nc2nnc(SCC(=O)N3CC(C)OC(C)C3)s2)c1 (stereo unspecified),21%,–
COc1ccc2oc(=O)c(C(=O)O)cc2c1,-7.1%,–
COc1ccc(C(=O)N/N=C2/C(=O)c3c(C)cc(C)cc3CC2(C)C)cc1,18.6% [at 5.75 µM],–
O=C(CN1C(=O)c2ccccc2S1(=O)=O)N1CCc2ccccc21,-13.7%,–
N#CC(=C1SC=CS1)c1nc(-c2ccccc2)cs1,–,15.8 µM [single pt active] (active)
CCOC(=O)N1CCC(C(N)=O)CC1,-4.6%,–

Structure (SMILES),"activity change, negative = inhibition",Potency
Cc1cc(C)c(C#N)c(SCc2ccc3c(c2)OCO3)n1,-11.5%,–
CCOC(=O)c1ccc(-n2c(C)nc3c(cnn3-c3ccccc3C)c2=O)cc1,49.2%,–
CS(=O)(=O)N(CC(=O)N1CCN(Cc2ccc3c(c2)OCO3)CC1)c1ccc2c(c1)OCO2,68.3%,–
COc1ccc(C(=O)N(Cc2ccc(N(C)C)cc2)C2CCS(=O)(=O)C2)cc1 (stereo unspecified),37.7%,–
O=C1N=C(N2CCOCC2)CS1,-5.9%,–
Cc1ccc(-c2nc(CS(=O)CC(=O)N3CCN(c4ncccn4)CC3)c(C)o2)cc1 (stereo unspecified),95.4%,–
CCCS(=O)(=O)N1CCCC(C(=O)NCc2ccco2)C1 (stereo unspecified),-0.5%,–
CC1(C)S[C@@H]2[C@@H](NC(=O)[C@@H](N)c3ccccc3)C(=O)N2[C@H]1C(=O)O,–,0.0501 µM (active)
Cc1cc(NS(=O)(=O)c2ccccc2)no1,–,3.98 µM [single pt active] (active)
CC(CNC(=O)c1ccc(Br)o1)NC(=O)c1ccc(Br)o1 (stereo unspecified),-4.4%,–
COc1ccc(CCNC(=O)C2CCCN(Cc3nc(-c4cccc(Cl)c4)oc3C)C2)cc1OC (stereo unspecified),162%,–
CCOc1ccccc1C(=O)NCCCn1ccnc1,-7.7%,–
Clc1ccc(C2CC(c3cccs3)n3ncnc3N2)cc1Cl (stereo unspecified),96.9%,–
CC1(C)CC(CCC(=O)Nc2ccccc2Cl)C(=O)O1 (stereo unspecified),-5.9%,–
Cc1noc(C)c1S(=O)(=O)N1CCCC(C(=O)Nc2nccs2)C1 (stereo unspecified),–,3.98 µM [single pt active] (active)
CCOC(=O)N1CCN(C(=O)CSc2ccc(Cl)cc2)CC1,33.7%,–
CC(C)(O)[C@H]1[C@H]2OC(=O)[C@@H]1[C@]1(O)C[C@H]3O[C@]34C(=O)O[C@H]2[C@]14C,3.7%,–
C=CCn1c(C)cc(C(=O)CN2C(=O)c3ccccc3C2=O)c1C,5.1%,–
CN(c1ccccc1)c1ccc(/C=c2\s/c(=C(/C#N)C(=O)C(C)(C)C)n(Cc3ccco3)c2=O)cc1,–,10 µM (active)
CCOc1ccccc1NC(=O)C1CCC(CNc2c(N3CCOCC3)c(=O)c2=O)CC1 (stereo unspecified),–,3.98 µM [single pt active] (active)
Cc1ccc(C)c(N2CCN(C(=O)CCCCn3c(=O)[nH]c4ccccc4c3=O)CC2)c1,69.6%,–
CCCC1C(c2ccccc2)C(C#N)(C#N)C2(C#N)CC1(N)NC2=O (stereo unspecified),32%,–
COc1cccc(N2C(=O)C3CCCN3C2c2ccc(F)cc2)c1 (stereo unspecified),26.5%,–
CC(=O)Nc1cc2ccc(OC(C)=O)cc2oc1=O,–,3.98 µM [single pt active] (active)
C=CC(=C)CCC=C(C)C,-13.4%,–
